Source: PubChem BioAssay
CCHF vOTU inh-1 – CCHFV vOTU protease inhibitors, primary screen, biochemical, Pep-AMC substrate, fluorescence; Crimean-Congo hemorrhagic fever virus L polyprotein viral ovarian tumor (vOTU) protease …; inhibition, % at 11.5 µM; 370,000 tested, 0.55% active; AID 651958, 2012; note: 0% = vehicle wells with enzyme and 100% = no enzyme wells
DUSP3 inh – VHR1 phosphatase inhibitors, primary screen, biochemical, absorbance, uHTS; Dual specificity protein phosphatase 3 (Homo sapiens), P51452; recombinant VHR phosphatase, pNPP absorbance; inhibition, % at 13.3 µM; 290,000 tested, 0.52% active; AID 1654, 2009; in the data active = inhibition above about 50%
Target sequence (P51452 whole entry, looked up): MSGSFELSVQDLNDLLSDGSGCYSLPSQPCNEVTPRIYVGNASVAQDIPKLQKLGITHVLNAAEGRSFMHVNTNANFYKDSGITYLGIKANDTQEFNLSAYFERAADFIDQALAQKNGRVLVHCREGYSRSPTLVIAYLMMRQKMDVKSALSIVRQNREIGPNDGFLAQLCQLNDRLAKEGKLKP
TcdB inh – TcdB glycohydrolase inhibitors, primary screen, biochemical, single point, plate reader. AID 652162, 2013. TcdB glycohydrolase enzymatic assay. inhibition, % at 9.99 µM. Toxin B (Clostridioides difficile), P18177. 350,000 tested, 0.24% active; in the data active = inhibition above about 10%
PrPC surface inh – inhibitors of human cell surface prion protein PrPC, primary screen, cell-based, TR-FRET; Major prion protein (Homo sapiens), P04156; TR-FRET read-out; inhibition, % at 13.8 µM; 370,000 tested, 0.43% active; in the data active = inhibition above about 24%; note: 0% = median of the test wells and 100% = reference compound wells
Vc quorum ag – inducers of Vibrio cholerae quorum light production without autoinducers, primary screen, BH1578 luxS cqsA deficient, single point. 350,000 tested, 0.16% active. activation, % at 18.7 µM. V. cholerae BH1578 lux reporter, luminescence, 6 h; in the data active = activation mostly above about 9.7%, no sharp cut-off
SSB-PriA inh – inhibitors of Klebsiella pneumoniae PriA binding to SSB C-terminal tail, primary screen, biochemical, AlphaScreen | AlphaScreen SSBct-PriA binding, biotinylated peptide | inhibition, % at 33 µM | 430,000 tested, 0.6% active | AID 1272365, 2023; in the data active = inhibition mostly above about 37%, no sharp cut-off; inactive = mostly below about 20%;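 note: plate controls were negative control peptide for no effect and reference peptide for full effect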
CCHF vOTU inh-2 – CCHFV vOTU protease inhibitors, confirmation, biochemical, Pep-AMC substrate, fluorescence. shares compounds with CCHF vOTU inh-1. Recombinant CCHFV vOTU. inhibition, % at 11.5 µM. 1,900 tested, 17% active. AID 686976, 2013
Active calls of the source: *. Most compounds without a hit are left out; they make up all but 1.5% or so of the library. Cut-off read from the data, not from the text of the source, unless noted: active = inhibition above about 30%; inactive = the rest.

What do the screens show for `CCn1nccc1C(=O)N(CCCN(C)C)c1nc2ccc(F)cc2s1`?
SSB-PriA inh: -1

What do the screens show for `COC(=O)c1ccc(CSc2nc3c(cnn3CCO)c(=O)[nH]2)o1`?
SSB-PriA inh: -2

What do the screens show for `O=C(COC(=O)c1ccc([N+](=O)[O-])s1)NC(=O)NCc1ccccc1`?
CCHF vOTU inh-1: 53*; DUSP3 inh: 22; TcdB inh: 0; PrPC surface inh: -34; Vc quorum ag: inactive; SSB-PriA inh: 19; CCHF vOTU inh-2: 48*

How did CN1CCN(c2ncc(NC(=O)c3ccncc3)cn2)CC1 do in these assays?
SSB-PriA inh: -3

How did CCCCS(=O)(=O)N1CCCC(c2nnc(-c3ccc4c(c3)OCO4)o2)C1 (centres undefined) do in these assays?
SSB-PriA inh: -4

How did COc1ccccc1NS(=O)(=O)c1ccc(OC)c([N+](=O)[O-])c1 do in these assays?
CCHF vOTU inh-1: -9; DUSP3 inh: 24; TcdB inh: 0; PrPC surface inh: -9; Vc quorum ag: 1; SSB-PriA inh: -3

How did Cc1cc(C)n(-c2cc(N3CCC[C@H](C(=O)Nc4nc5ccccc5s4)C3)ncn2)n1 do in these assays?
SSB-PriA inh: -9

How did CC(=O)c1sc(NC(=O)c2ccc(C(C)(C)C)cc2)nc1C do in these assays?
CCHF vOTU inh-1: -4; DUSP3 inh: 8; TcdB inh: 0; PrPC surface inh: 7; Vc quorum ag: inactive; SSB-PriA inh: 0

How did COc1ccc(-c2csc(CN3CCN(C(=O)c4ccc([N+](=O)[O-])o4)CC3)n2)cc1 do in these assays?
SSB-PriA inh: 19

Results for CCOC(=O)C1=C(C)OC2(O)c3ccccc3C(=O)C12O (centres undefined) ?
CCHF vOTU inh-1: 103*; DUSP3 inh: -3; TcdB inh: -6; PrPC surface inh: 4; Vc quorum ag: inactive; SSB-PriA inh: 6; CCHF vOTU inh-2: 19

What do the screens show for `Cc1ccc(C(=O)Nc2nc(-c3ccccn3)cs2)cc1NC(=O)c1ccco1`?
SSB-PriA inh: 28

What do the screens show for `COc1ccc(OC)c(C=NNC(=O)CC(=O)NCc2ccccc2)c1`?
SSB-PriA inh: 5

What do the screens show for `CCNC(=O)C[C@@H]1CC[C@@H]2[C@H](COC[C@H](O)CN2C(=O)c2ccccn2)O1`?
TcdB inh: 0

What do the screens show for `N#Cc1cc([N+](=O)[O-])ccc1NC(=O)CSc1n[nH]c(=O)n1C1CC1`?
CCHF vOTU inh-1: 32*; TcdB inh: -1; PrPC surface inh: -36; Vc quorum ag: inactive; SSB-PriA inh: -14; CCHF vOTU inh-2: -15

Results for COc1ccc(C(=O)NCCS(=O)(=O)N2CCCC2)cc1 ?
CCHF vOTU inh-1: 46*; TcdB inh: 0; PrPC surface inh: -6; Vc quorum ag: 4; SSB-PriA inh: -12; CCHF vOTU inh-2: -23

What do the screens show for `CN(C1=C(NC(=O)c2ccccc2)C(=O)c2ccccc2C1=O)C1CCS(=O)(=O)C1` (centres undefined)?
CCHF vOTU inh-1: 89*; DUSP3 inh: -8; TcdB inh: -1; PrPC surface inh: -46; Vc quorum ag: 0; CCHF vOTU inh-2: 78*

What do the screens show for `CCc1nnc(NN=Cc2ccc(OC(C)=O)c(OC)c2)n1N`?
SSB-PriA inh: 1

How did S=C(Nc1ccc2nsnc2c1)N1CCCCCC1 do in these assays?
CCHF vOTU inh-1: 36*; DUSP3 inh: 13; TcdB inh: 0; PrPC surface inh: -11; Vc quorum ag: inactive; SSB-PriA inh: -15; CCHF vOTU inh-2: 97*

How did O=C(Nc1ccc(F)cc1)c1ccccc1Oc1ccc(C(F)(F)F)cc1[N+](=O)[O-] do in these assays?
CCHF vOTU inh-1: 31*; DUSP3 inh: 1; PrPC surface inh: 4; Vc quorum ag: inactive; SSB-PriA inh: 38; CCHF vOTU inh-2: -5

What do the screens show for `COc1cc(/C=C2/SC(=S)N(Cc3ccccc3)C2=O)ccc1OCC(=O)O`?
CCHF vOTU inh-1: 16; DUSP3 inh: 2; TcdB inh: 1; PrPC surface inh: -5; Vc quorum ag: 1; SSB-PriA inh: 19

How did COc1ccccc1Nc1cc2cc(Br)ccc2c(=O)[nH]1 do in these assays?
CCHF vOTU inh-1: 109*; TcdB inh: 1; PrPC surface inh: 1; Vc quorum ag: inactive; SSB-PriA inh: 6; CCHF vOTU inh-2: 93*

Results for COC(=O)C1=C(C)N(Cc2ccc(C(F)(F)F)cc2)C(=NCc2ccc(OC)cc2)NC1c1ccccc1 (centres undefined) ?
CCHF vOTU inh-1: 30*; TcdB inh: 1; PrPC surface inh: -12; CCHF vOTU inh-2: -1

What do the screens show for `COc1ccc(NS(=O)(=O)c2cc(NC(=O)c3ccc(=O)[nH]n3)ccc2C)cc1`?
CCHF vOTU inh-1: 31*; TcdB inh: 1; PrPC surface inh: -7; Vc quorum ag: -1; SSB-PriA inh: 1; CCHF vOTU inh-2: -10

Results for CC(SCc1ccccc1)C(=O)Nc1ccccc1Br (centres undefined) ?
CCHF vOTU inh-1: -1; DUSP3 inh: 22; TcdB inh: 0; PrPC surface inh: -3; Vc quorum ag: 1; SSB-PriA inh: -74

How did CCOc1cccc(CNc2ccc(O)cc2)c1OCc1ccc(Cl)cc1 do in these assays?
CCHF vOTU inh-1: 31*; DUSP3 inh: 9; PrPC surface inh: -3; Vc quorum ag: inactive; SSB-PriA inh: 1; CCHF vOTU inh-2: -2

How did OCCN(Cc1ccccc1)CC(O)COc1ccc(-c2ccccc2)cc1 (centres undefined) do in these assays?
CCHF vOTU inh-1: 30*; DUSP3 inh: 26; TcdB inh: 2; PrPC surface inh: 0; Vc quorum ag: 0; SSB-PriA inh: -7; CCHF vOTU inh-2: -12

Results for Nc1ccc2c(O)cc(S(=O)(=O)O)cc2c1 ?
CCHF vOTU inh-1: 52*; TcdB inh: 2; PrPC surface inh: -20; Vc quorum ag: inactive; SSB-PriA inh: 7; CCHF vOTU inh-2: -40

What do the screens show for `O=C(NC1(O)C(=O)c2ccccc2C1=O)c1c(Cl)cccc1Cl`?
CCHF vOTU inh-1: 62*; DUSP3 inh: 21; TcdB inh: -5; PrPC surface inh: -4; Vc quorum ag: -1; SSB-PriA inh: 23; CCHF vOTU inh-2: 14

What do the screens show for `N#CC(C#N)=Cc1ccc(N2CCOCC2)cc1`?
CCHF vOTU inh-1: 30*; DUSP3 inh: 15; TcdB inh: 1; PrPC surface inh: 4; Vc quorum ag: 0; SSB-PriA inh: -2; CCHF vOTU inh-2: -8

How did Cc1noc(C)c1S(=O)(=O)NCCOc1cc(N2CCOCC2)ncn1 do in these assays?
SSB-PriA inh: 6
